In PubChem BioAssay (NCATS):
Where “and” joins values, the source holds several entries; their conditions need not be identical. Identical values can stand only once. Records with an inconclusive call do not appear. Where a call stands in place of a potency, no number is given. The source holds several records for some structures; these can differ, active in one and inactive in another. Calls of active or inactive are those of the source. Unless noted, calls come from the whole dose curve; as a rule, active = well fitted curve in the direction sought with a large enough effect; inconclusive = small, poorly fitted or top-dose-only effect, or another doubt; inactive = no such curve, though single readings can be large; an effect the other way counts as inactive or inconclusive.

Assays:
[1] = target: Cytochrome P450 2C9 (Homo sapiens) (UniProt P11712); assay: Cytochrome P450 family 2 subfamily C member 9 (CYP2C9) small molecule antagonists: luciferase biochemical (cell-free) qHTS assay (AID 1645842; active = well fitted curve in the direction sought with a large enough effect in the repeat runs; an effect the other way counts as inactive or inconclusive; note: nearly all actives have a fitted effect of over 55% in size; note: potency is the fitted concentration of half-maximal effect); conditions: P450-Glo CYP2C9 enzyme assay, luciferin luminescence; series mostly up to 57.4 µM
Cytochrome P450 2C9 (Homo sapiens), sequence (P11712 whole entry, looked up): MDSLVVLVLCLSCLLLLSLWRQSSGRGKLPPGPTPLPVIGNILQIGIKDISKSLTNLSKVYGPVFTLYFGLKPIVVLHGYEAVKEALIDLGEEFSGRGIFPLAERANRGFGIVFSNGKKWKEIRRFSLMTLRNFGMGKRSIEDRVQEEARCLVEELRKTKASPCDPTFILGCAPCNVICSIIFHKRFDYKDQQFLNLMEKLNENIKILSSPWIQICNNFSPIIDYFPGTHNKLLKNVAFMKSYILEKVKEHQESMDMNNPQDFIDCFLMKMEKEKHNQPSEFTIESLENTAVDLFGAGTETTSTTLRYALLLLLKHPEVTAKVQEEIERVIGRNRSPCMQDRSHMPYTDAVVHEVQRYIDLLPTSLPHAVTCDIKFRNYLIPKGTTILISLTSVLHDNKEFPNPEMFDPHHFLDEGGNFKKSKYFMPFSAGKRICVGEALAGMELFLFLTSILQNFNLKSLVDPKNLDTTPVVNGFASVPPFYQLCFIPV
Summary of the method: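 Luminescence, after 20 min with luciferin detection reagent, reflected CYP2C9 turnover during a 1 h NADPH-driven reaction at 37C. Enzyme-substrate mix contained 0.4% bovine serum albumin and was preincubated with compound 10 min at room temperature.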

Papain (Carica papaya) = Papain (Carica papaya) (UniProt P00784); assay: Primary qHTS assay for inhibitors of the protease papain (AID 1645873); conditions: papain Z-FR-AMC cleavage, AMC fluorescence; series mostly up to 49.8 µM;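 note: papain turnover of Z-FR-AMC read as the AMC fluorescence gain over 10 min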; note: potency is the fitted concentration of half-maximal effect
Papain (Carica papaya), sequence (P00784 whole entry, looked up, the tested form may be a part): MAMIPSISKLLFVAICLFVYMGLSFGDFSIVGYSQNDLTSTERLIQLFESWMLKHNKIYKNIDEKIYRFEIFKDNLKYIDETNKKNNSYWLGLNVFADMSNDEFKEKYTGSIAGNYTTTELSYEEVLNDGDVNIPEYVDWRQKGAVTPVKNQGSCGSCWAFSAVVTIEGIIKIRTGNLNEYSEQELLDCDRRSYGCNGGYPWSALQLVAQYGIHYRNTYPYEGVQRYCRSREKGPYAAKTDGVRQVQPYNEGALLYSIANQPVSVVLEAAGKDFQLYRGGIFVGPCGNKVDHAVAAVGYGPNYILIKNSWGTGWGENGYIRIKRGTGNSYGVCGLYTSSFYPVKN

[2] = Primary qHTS for inhibitors of nuclear receptor binding SET domain protein 2 (NSD2) in an isogenic RCH-ACV NSD2 p.E1099K mutant (9B) (AID 1645876); conditions: RCH-ACV NSD2 E1099K (9B) viability, CellTiter-Glo, 72 h; series mostly up to 44.9 µM; note: nearly all actives have a fitted effect of over 70% in size; note: potency is the fitted concentration of half-maximal effect
[3] = Primary qHTS for inhibitors of nuclear receptor binding SET domain protein 2 (NSD2) in an RCH-ACV wild type WT cells (2C) (AID 1645877); conditions: RCH-ACV (leukaemia line) NSD2 WT (2C) viability, CellTiter-Glo, 72 h; series mostly up to 44.9 µM; note: nearly all actives have a fitted effect of over 70% in size; note: potency is the fitted concentration of half-maximal effect
[4] = target: Catechol O-methyltransferase (Homo sapiens) (UniProt P21964); assay: Confirmatory Screen for Target Class Profiling of Small Molecule Inhibitors of Methyltransferases (AID 1745852); conditions: MTase-Glo luminescence, SAH detection, recombinant enzyme; measured here: COMT max response; stronger effect = lower value
Catechol O-methyltransferase (Homo sapiens), sequence (P21964 whole entry, looked up): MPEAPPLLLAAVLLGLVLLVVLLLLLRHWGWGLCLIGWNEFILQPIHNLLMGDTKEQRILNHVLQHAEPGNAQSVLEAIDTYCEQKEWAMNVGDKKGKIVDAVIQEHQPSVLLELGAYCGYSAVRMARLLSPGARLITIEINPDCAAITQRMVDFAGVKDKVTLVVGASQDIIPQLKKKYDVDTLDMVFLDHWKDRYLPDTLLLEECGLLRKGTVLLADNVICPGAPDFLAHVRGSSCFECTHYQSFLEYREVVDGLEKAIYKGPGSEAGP

| Structure (SMILES) | Potency [1] | Potency (Papain (Carica papaya)) | Potency [2] | Potency [3] | activity [4] |
| --- | --- | --- | --- | --- | --- |
| Cc1ccc(N(CC2=NCCN2)c2cccc(O)c2)cc1 | inactive | inactive | inactive | – | – |
| N=c1nc(N2CCCCC2)cc(N)n1O | inactive | inactive | inactive | inactive | – |
| Cn1cnc([N+](=O)[O-])c1Sc1ncnc2nc[nH]c12 | inactive | inactive | 959 nM (active) and 1.19 µM (active) and 4.17 µM (active) | 1.35 µM (active) and 944 nM (active) and 3.72 µM (active) | – |
| O=C1CCc2cc(OCCCCc3nnnn3C3CCCCC3)ccc2N1 | 6.17 µM (active) | inactive | inactive | 21.1 µM (active) | – |
| Cn1cc(-c2ccc3nnc(C(F)(F)c4ccc5ncccc5c4)n3n2)cn1 | 3.01 µM (active) | – | – | – | – |
| CCCc1nn(C)c2c(=O)[nH]c(-c3cc(S(=O)(=O)N4CCN(C)CC4)ccc3OCC)nc12 | 13.5 µM (active) | inactive | inactive | 10.6 µM (active) and inactive | – |
| CC(C)NCC(O)COc1ccc(COCCOC(C)C)cc1 (stereo not given) | inactive | inactive | inactive | inactive | – |
| COc1cc2nccc(Oc3ccc(NC(=O)NC4CC4)c(Cl)c3)c2cc1C(N)=O | 12 µM (active) | – | – | – | – |
| CCn1cc(C(=O)O)c(=O)c2cc(F)c(N3CCNC(C)C3)c(F)c21 (stereo not given) | inactive | 15.8 µM (active) | inactive | inactive | – |
| COc1ccc(-c2oc3cc(OC)ccc3c2C(=O)c2ccc(C#N)cc2)cc1 | 7.56 µM (active) | – | – | – | – |
| Clc1cccc(Cl)c1NC1=NCCN1 | inactive | inactive | inactive | inactive | – |
| CS(=O)(=O)c1cccc(CNc2nc(Nc3ccc4c(c3)CCC(=O)N4)ncc2C(F)(F)F)c1 | 0.169 µM (active) | inactive | 3.32 µM (active) | 3.32 µM (active) | -9.69% and -3.27% |
| CCOc1cc(C(=O)Nc2ccc(Cl)c(-c3nc4ccccc4[nH]3)c2)cc(OCC)c1OCC | inactive | – | – | – | – |
| CCN(CC)CCCC(C)Nc1nc(C)cc(Nc2ccc3nc(C)cc(N)c3c2)n1 (stereo not given) | inactive | – | – | – | – |
| NCCc1ccc(O)c(O)c1 | inactive | inactive | inactive and 23.5 µM (active) | inactive | – |
| Cc1oncc1C(=O)Nc1ccc(C(F)(F)F)cc1 | 13.8 µM (active) | inactive | 10.6 µM (active) and 16.6 µM (active) | 10.6 µM (active) and 14.8 µM (active) | – |
| C1COC(NC(C2CC2)C2CC2)=N1 | inactive | inactive | inactive | inactive | – |

| Structure (SMILES) | Potency [1] | Potency (Papain (Carica papaya)) | Potency [2] | Potency [3] | activity [4] |
| --- | --- | --- | --- | --- | --- |
| Nc1nc2c(ncn2COCCO)c(=O)[nH]1 | inactive | inactive | inactive | inactive | – |
| OC(CN1CCC(Cc2ccc(F)cc2)CC1)c1ccc(Cl)cc1 (stereo not given) | inactive | inactive | inactive | inactive | – |
| CC(=O)Oc1ccccc1C(=O)O | inactive | inactive | inactive | inactive | – |
| NC(=O)c1cnccn1 | inactive | inactive | inactive | inactive | – |
| OC(CCN1CCCCC1)(c1ccccc1)C1CC2C=CC1C2 (stereo not given) | inactive | inactive | inactive | inactive | – |
| Cc1[nH]c(=O)c(C#N)cc1-c1ccncc1 | 29.9 µM (active) | inactive | inactive | inactive | – |
| N[C@@H]1CONC1=O | inactive | inactive | inactive | inactive | – |
| NC(N)=NC(=O)c1nc(Cl)c(N)nc1N | inactive | 28.2 µM (active) | – | – | – |
| CC(C[N+](C)(C)C)OC(N)=O (stereo not given) | inactive | inactive | inactive | inactive | – |
| CNC[C@H](O)c1cccc(O)c1 | inactive | inactive | inactive | inactive | – |
| CN(C)C(=O)c1ccc(S(=O)(=O)c2ccc(NC(=O)[C@@](C)(O)C(F)(F)F)c(Cl)c2)cc1 | 6.74 µM (active) | – | – | – | – |
| O=c1[nH]cnc2[nH]ncc12 | inactive | inactive | inactive | inactive | – |
| c1ccc([C@H]2CN3CCSC3=N2)cc1 | inactive | inactive | inactive | inactive | – |
| C[C@@H]1CN(Cc2ccc(F)cc2)[C@@H](C)CN1C(=O)c1cc2c(C(=O)C(=O)N(C)C)cn(C)c2cc1Cl | 7.56 µM (active) | – | – | – | – |
| CC(C)(C)NCC(O)c1ccc(O)c(CO)c1 (stereo not given) | inactive | inactive | inactive | inactive | – |
| C[C@]12CCC(=O)C=C1CC[C@@H]1[C@@H]2[C@@H](O)C[C@@]2(C)[C@H]1CC[C@]2(O)C(=O)CO | inactive | inactive | inactive | 1.68 µM (active) and 296 nM (active) | – |
| Cc1c(C)c2c(c(C)c1O)CCC(C)(COc1ccc(CC3SC(=O)NC3=O)cc1)O2 (stereo not given) | 6.92 µM (active) | – | – | – | – |
